# Bioassay records from PubChem.
# The list is not random: actives were taken first. Their share in the collection is about 2.5%.
# Anesthetic bind: binds horse apoferritin like a general anesthetic; 350,000 compounds, 0.074% hits; apoferritin/1-aminoanthracene competitive binding, fluorescence; Potency, µM (titrated, usually from 77.5 µM), without a hit: at the top dose activity change, negative = displacement, usual class: inhibitors; P02791; note: potency is the fitted concentration of half-maximal effect; % is set by controls: 0 for no effect and ±100 for the full control effect; nearly all actives have a fitted effect of over 20% in size
# Target sequence (P02791 2-175 limits assumed): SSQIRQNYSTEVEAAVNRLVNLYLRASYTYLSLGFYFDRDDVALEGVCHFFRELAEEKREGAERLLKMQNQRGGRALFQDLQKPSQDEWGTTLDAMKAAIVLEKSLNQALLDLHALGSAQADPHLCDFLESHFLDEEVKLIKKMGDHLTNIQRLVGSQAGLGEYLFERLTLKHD
#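 Probe: 1-aminoanthracene (50% saturated, PBS). Protein: horse-spleen apoferritin, 10 uM. Incubation: 10 min, room temperature. Detection: 380 nm excitation, 535 nm emission. Analysis: normalized response, four-parameter Hill.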
# aSyn yeast inh: alpha-synuclein toxicity inhibition in yeast | 370,000 compounds, 0.14% hits | Potency, µM (highest dose often 46.1 µM), inactives show top-dose growth rescue (activation), most hits filed as activators | Yeast expressing alpha-synuclein, growth rescue, BacTiter-Glo, 24 h; note: potency is the fitted concentration of half-maximal effect; % of control where 0% means no effect; nearly all actives have a fitted effect of over 65% in size
#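 Screening used galactose-induced yeast with toxic alpha-synuclein levels, exposed to compound for 24 hr at 30 deg C. Cell growth, read with BacTiter-Glo luminescence, gave the measured signal.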
# CCT chaperon mod: modulators of cytosolic chaperonin (CCT/TRiC) activity; purified chaperonin ATPase assay, HTRF ADP detection, 30 min; activity change, % (no concentration beside the values), hits read low; 360,000 compounds, 0.3% hits; in the data active = activity change below about -30%; note: % is set by controls: 0 for no effect and ±100 for the full control effect
#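 TRiC at 40 or 20 nM final (batch-dependent) in 30 mM Tris pH 7.4, 100 mM KCl, 5 mM MgCl2, 1 mM DTT, with compound at single 76 uM and 10 uM ATP, 30 min at 37 deg C. ADP detected by HTRF Transcreener, 665/615 ratio.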
# TDP43 rescue: TDP-43 toxicity inhibition in yeast | AID 652104 | 410,000 compounds, 1.8% hits | TDP-43 expressing yeast growth rescue, BacTiter-Glo, 24 h | Potency, µM (doses to about 46.1 µM), without a hit: top-dose growth rescue (activation), most hits filed as activators; note: potency is the fitted concentration of half-maximal effect; % of control where 0% means no effect; nearly all actives have a fitted effect of over 50% in size
#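 In this qHTS, compounds that restore growth of yeast expressing TDP-43 appear as activators. Cells (OD600=0.02, galactose medium, raffinose-pregrown) are incubated with compound 24 hr at 30 deg C and growth is quantified by BacTiter-Glo.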
# Mito fusion yeast: mitochondrial division inhibition or fusion activation. S. cerevisiae fusion-defective mutant growth rescue, CellTiterGlo 48 h. Potency, µM (top dose mostly 46.1 µM), without a hit: at the top dose growth rescue (activation), most hits filed as activators. 320,000 compounds, 0.23% hits. AID 485298; note: potency is the fitted concentration of half-maximal effect; % of control where 0% means no effect; nearly all actives have a fitted effect of over 45% in size
#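 Luminescent cell viability in 1536-well qHTS format served as the measure of rescued growth in ts fusion-mutant S. cerevisiae cultured on non-fermentable YPEG for 48 hours at 37C.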
# pAkt inh: blocks phosphorylation of Akt | Neuro2A IGF-stimulated pAkt S473 HTRF, 20 min; hits give low values | activity change, % for hits at 50 µM | 360,000 compounds, 0.32% hits | AID 651550; in the data active = activity change below about -80%; inconclusive = mostly about -51% to -80%; note: % is set by controls: 0 for no effect and ±100 for the full control effect
#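 Neuro2A cells in DMEM with 0.5% FBS, overnight at 37 deg C, given compound at single 50 µM final, then IGF (6 nM final) for 20 min at 37 deg C. Lysed; phospho-Akt Ser473 by HTRF after 24 h, 665/615 ratio.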
# Active calls of the source: *; i = inactive; ? = inconclusive; · = not tested or not shown; [ ] = remark or other dose. Unless noted, calls come from the whole dose curve; as a rule, active = well fitted curve in the direction sought with a large enough effect; inconclusive = small, poorly fitted or top-dose-only effect, or another doubt; inactive = no such curve, though single readings can be large; an effect the other way counts as inactive or inconclusive.
SMILES,Anesthetic bind,aSyn yeast inh,CCT chaperon mod,TDP43 rescue,Mito fusion yeast,pAkt inh
O=c1c2cnn(-c3ccc(Cl)cc3)c2ncn1Cc1ccc(Cl)cc1Cl,-2%,·,·,19%,·,·
O=[N+]([O-])C1C(c2ccccc2)=NOC1c1ccccc1O (centres undefined),-11%,2%,1,18µM*,-12%,i
O=C(Nc1ccccc1)c1cc(C2CCCN(C(=O)C/C=C/c3ccccc3)C2)on1 (centres undefined),·,-4%,-1,22µM*,·,i
COc1ccc(C(c2nnnn2C(C)(C)C)N2CCN(c3nc4ccccc4s3)CC2)cc1 (centres undefined),0%,0%,-2,18%,10%,i
CCCCC(=O)N1C/C=C\C(c2ccc(OC)cc2)N(Cc2ccc(F)cc2)C(=O)C1C (centres undefined),-9%,·,·,·,·,·
Cc1nc(/C(N)=N/OC(=O)c2cccc(Cl)c2)c(C(F)(F)F)o1,-16%,1%,-3,20µM*,8%,i
CCOc1cc(CNC(=O)CN2CCSc3ccccc32)cc(OCC)c1OCC,-13%,-12%,·,21%,·,·
Cc1ccc(NC(=O)CSc2nncn3c2cc2sccc23)cc1F,-11%,·,·,15%,·,·
CS(=O)(=O)N1N=C(c2ccc3nccnc3c2)CC1c1ccccc1 (centres undefined),-17%,9%,-88*,-6%,-2%,i
CCOC(=O)c1ccc2c(c1)N(Cc1cc(C)ccc1C)C(=O)c1ccccc1S2(=O)=O,-22%,·,·,1%,·,·
COc1ccccc1NC(=O)CSc1nnc(-c2ccccc2C)o1,0%,·,·,20µM*,·,·
O=[N+]([O-])c1ccc(N2CCN(c3ccccc3O)CC2)c(Cl)c1,?,5%,-2,14%,19%,i
CC(C)(N)C(=O)N[C@@H](Cc1cnc[nH]1)C(=O)N[C@H](Cc1ccc2ccccc2c1)C(=O)N[C@H](Cc1ccccc1)C(=O)N[C@@H](CCCCN)C(N)=O,10%,·,·,·,·,·
CC(C)S(=O)(=O)c1oc(-c2ccc(F)cc2)nc1S(=O)(=O)c1ccccc1,-17%,·,·,13µM*,·,·
CC1Cc2cc(S(=O)(=O)NCc3ccccc3Cl)ccc2N1C(=O)C1CCC1 (centres undefined),34%,·,·,27%,·,·
FC(F)C(F)(F)C(F)(F)C(F)(F)c1cc(-c2ccccc2)n[nH]1,14µM*,-3%,-3,?,5%,·
Nn1c(SCC(=O)Nc2ccc(F)c(F)c2)nnc1C1CCCCC1,4.5µM*,6%,-1,-9%,-4%,i
NC(=O)CSc1nnc(NC(=O)c2ccc(S(=O)(=O)N3CCOCC3)cc2)s1,-1%,1%,-58*,6%,-1%,i
O=C(CCS(=O)(=O)c1ccc(Br)cc1)N1CCCCCC1,-8%,-1%,-74*,-9%,6%,·
COc1ccc(S(=O)Cc2ccc(C(=O)N3CCN(c4cccc(C)c4C)CC3)o2)cc1 (centres undefined),-8%,5%,1,20µM*,3%,i
COc1cc(=O)n(C)c2c(OC[C@@H](O)C(C)(C)O)cccc12,2%[29.3 µM],·,·,·,·,·
O=[N+]([O-])c1ccccc1-c1ccc(C(=S)N2CCCC2)o1,56µM*,1%,-2,-14%[9.22 µM],7%,i
O=C(COc1ccc(C(=O)c2ccc(F)cc2)cc1)NCc1ccc(F)cc1,-17%,7%,-1,20µM*,-3%,i
COc1cc(NC(=O)CCc2c(C)nc3nc(-c4cc(OC)cc(OC)c4)nn3c2C)cc(OC)c1,-13%,·,·,-31%,·,·
O=C1Cc2ccccc2C1=C1C=c2ccccc2=C1,·,1%,·,·,·,·
SMILES,Anesthetic bind,aSyn yeast inh,CCT chaperon mod,TDP43 rescue,Mito fusion yeast,pAkt inh
CC1(C(=O)Nc2ccc3c(c2)OCCO3)CCN1C(=O)c1ccccc1CCc1ccccc1 (centres undefined),·,2%,0,14µM*,·,i
CC1CC=CC2C1C(=O)N(Cc1ccccc1)C2c1ccc(-c2ccoc2)cc1F (centres undefined),-10%,·,·,·,·,·
CSc1ccc(/C=C/c2nc3ccccc3n2S(=O)(=O)c2ccc(Br)cc2)cc1,99%,·,·,-43%,·,·
COC(=O)Nc1nc(-c2ccccc2)c(C(=O)c2ccc(Cl)cc2)s1,?,-5%,4,7%,2%,-86%*
Cc1nc2ccn(Cc3cccs3)c(=O)c2cc1C(=O)N1CCN(c2ccccc2)CC1,-11%,·,·,15%,·,·
CN(C1CCCCC1)S(=O)(=O)c1cccc(C(=O)Nc2ccccn2)c1,·,7%,0,18µM*,-7%,i
COC(=O)C1=C(C)N(Cc2ccccc2)C2=C(C(=O)c3ccccc3)C(c3ccccc3)[C@@](O)(C(=O)OC)C(=O)N2C1c1ccccc1 (some centres undefined),-11%[15.3 µM],·,·,·,·,·
N#Cc1c(-c2ccccc2)cc(C2CC2)nc1N,-13%,0%,0,13µM*,?,i
COc1ccc(Cn2c(C(=O)O)c(CNCc3ccco3)c3ccc(OC)cc32)cc1,-9%,·,·,11%,·,·
O=C(O)c1ccc2c(c1)C(=O)N([C@@H](Cc1ccc(O)cc1)C(=O)O)C2=O,-17%,·,·,·,0%,·
CCCn1c(CN2CCN(C)CC2)nc2ccccc21,-2%,0%,0,-20%,-5%,i
CC(C)(C)C1=NN=C2c3ccccc3C(=O)C21 (centres undefined),-1%,-15%,0,16µM*,?,i
CC1(c2nnc(-c3ccc(Cl)cc3)o2)CC(c2c(Cl)cccc2Cl)=NO1 (centres undefined),2%,-3%,1,24%,28%,i
COc1ccc(N2CCN(C(=O)C(=O)c3cc(OC)c4ccccc4c3)CC2)cc1,·,2%,·,7%,·,i
Cc1cccc(NC(=O)CCCN2C(=O)c3ccccc3C2=O)n1,-14%,-8%,-3,-17%,0%,-111%*
COc1ccc(-c2nnc3ccc(SC(C)C)nn23)cc1OC,·,0%,·,·,·,·
NS(=O)(=O)c1ccc(CCNC(=O)c2cc(-c3ccccn3)nc3ccc(Br)cc23)cc1,-2%,-7%,-32*,14%[9.22 µM],1%,i
COc1ccc(OC)c(NC(=O)c2nc(S(=O)(=O)Cc3ccccc3F)ncc2Cl)c1,·,-7%,·,·,·,·
N/C(=N\OC(=O)C1CCCCC1)c1cccc(Br)c1,-1%,-36%,1,-45%,-1%,i
O=C1Cc2ccccc2C(=O)N1Cc1cccc(Cl)c1,-12%,0%,-2,13µM*,-6%,i
CC1Cc2ccccc2N1C(=O)CSc1ccccc1 (centres undefined),6.3µM*,5%,0,?,15%,i
COc1ccc2ncc(S(=O)(=O)c3ccccc3)c(N3CCN(c4ccccc4)CC3)c2c1,-13%,?,-2,16µM*,18%,i
